Assay results reported in the supplement of paper PMC10849652.
The full data set covers some 7,900 targets. This sample favours those with a hit. About 0.6% of all pairs of compound and target were hits.

Columns and labels:
Assay in all cases: log2 fold change, soluble protein after heating vs DMSO (PISA); higher = thermal stabilisation; K562 cells, 10 uM, 30 min; active = over 0.2 and 3.5 SD of the protein, either way, in both replicates (recomputed)
ZW10 = ZW10 (UniProt O43264)
In short: (§1)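 K562 cells at 2×10^6 cells/mL were treated with 10 μM compound for 30 min. Aliquots were heated for 3 min across 48°C-58°C, pooled, and extracted in PBS with 0.5% NP-40 at 4°C; soluble protein was the supernatant after 21,000xg for 90 min. Soluble protein was quantified by TMTpro 16plex LC-MS/MS with channel sums equalised, and reported as log2 fold change in thermal stability against DMSO controls, with values from duplicates.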

ZWILCH = ZWILCH (UniProt Q9H900)
Sequence of ZWILCH (Q9H900 whole entry, looked up): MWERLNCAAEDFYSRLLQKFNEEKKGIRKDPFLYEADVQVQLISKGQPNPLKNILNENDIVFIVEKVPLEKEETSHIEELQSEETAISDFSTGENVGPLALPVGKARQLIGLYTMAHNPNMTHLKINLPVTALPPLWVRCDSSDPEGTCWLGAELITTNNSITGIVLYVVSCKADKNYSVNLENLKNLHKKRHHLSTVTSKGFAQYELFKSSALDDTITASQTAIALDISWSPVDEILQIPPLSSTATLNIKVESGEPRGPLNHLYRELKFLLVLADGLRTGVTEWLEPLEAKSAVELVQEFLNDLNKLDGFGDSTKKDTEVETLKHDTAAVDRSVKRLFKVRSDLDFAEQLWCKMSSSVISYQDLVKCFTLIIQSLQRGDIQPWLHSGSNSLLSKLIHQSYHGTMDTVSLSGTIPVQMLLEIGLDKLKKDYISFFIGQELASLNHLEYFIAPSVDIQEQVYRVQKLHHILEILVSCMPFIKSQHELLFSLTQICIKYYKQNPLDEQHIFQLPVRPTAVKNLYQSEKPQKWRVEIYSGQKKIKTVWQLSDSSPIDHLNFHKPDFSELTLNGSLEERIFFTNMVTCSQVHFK
In short: as §1

ZYG11B = ZYG11B (UniProt Q9C0D3)
Sequence of ZYG11B (Q9C0D3 whole entry, looked up): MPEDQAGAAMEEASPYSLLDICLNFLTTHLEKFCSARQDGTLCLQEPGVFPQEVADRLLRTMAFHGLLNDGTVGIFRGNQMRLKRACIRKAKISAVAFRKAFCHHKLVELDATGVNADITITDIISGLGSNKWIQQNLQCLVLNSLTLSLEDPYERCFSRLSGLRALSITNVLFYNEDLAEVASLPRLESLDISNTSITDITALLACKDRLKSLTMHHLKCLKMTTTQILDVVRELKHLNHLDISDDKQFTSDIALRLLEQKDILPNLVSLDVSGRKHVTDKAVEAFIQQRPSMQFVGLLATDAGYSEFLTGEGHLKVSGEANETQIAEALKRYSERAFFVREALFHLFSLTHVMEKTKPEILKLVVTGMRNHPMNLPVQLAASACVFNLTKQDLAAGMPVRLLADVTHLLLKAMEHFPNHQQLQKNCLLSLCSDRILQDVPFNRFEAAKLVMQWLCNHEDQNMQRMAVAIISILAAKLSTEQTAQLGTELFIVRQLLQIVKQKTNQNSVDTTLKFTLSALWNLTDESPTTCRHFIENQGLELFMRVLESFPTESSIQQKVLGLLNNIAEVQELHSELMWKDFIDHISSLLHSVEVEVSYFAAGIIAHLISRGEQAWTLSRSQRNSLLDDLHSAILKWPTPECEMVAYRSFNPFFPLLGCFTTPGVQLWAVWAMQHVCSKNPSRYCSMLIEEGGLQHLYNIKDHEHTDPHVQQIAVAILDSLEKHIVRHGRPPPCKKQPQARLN
In short: as §1

Measured: log2 fold change

Sequence of ZW10 (O43264 whole entry, looked up): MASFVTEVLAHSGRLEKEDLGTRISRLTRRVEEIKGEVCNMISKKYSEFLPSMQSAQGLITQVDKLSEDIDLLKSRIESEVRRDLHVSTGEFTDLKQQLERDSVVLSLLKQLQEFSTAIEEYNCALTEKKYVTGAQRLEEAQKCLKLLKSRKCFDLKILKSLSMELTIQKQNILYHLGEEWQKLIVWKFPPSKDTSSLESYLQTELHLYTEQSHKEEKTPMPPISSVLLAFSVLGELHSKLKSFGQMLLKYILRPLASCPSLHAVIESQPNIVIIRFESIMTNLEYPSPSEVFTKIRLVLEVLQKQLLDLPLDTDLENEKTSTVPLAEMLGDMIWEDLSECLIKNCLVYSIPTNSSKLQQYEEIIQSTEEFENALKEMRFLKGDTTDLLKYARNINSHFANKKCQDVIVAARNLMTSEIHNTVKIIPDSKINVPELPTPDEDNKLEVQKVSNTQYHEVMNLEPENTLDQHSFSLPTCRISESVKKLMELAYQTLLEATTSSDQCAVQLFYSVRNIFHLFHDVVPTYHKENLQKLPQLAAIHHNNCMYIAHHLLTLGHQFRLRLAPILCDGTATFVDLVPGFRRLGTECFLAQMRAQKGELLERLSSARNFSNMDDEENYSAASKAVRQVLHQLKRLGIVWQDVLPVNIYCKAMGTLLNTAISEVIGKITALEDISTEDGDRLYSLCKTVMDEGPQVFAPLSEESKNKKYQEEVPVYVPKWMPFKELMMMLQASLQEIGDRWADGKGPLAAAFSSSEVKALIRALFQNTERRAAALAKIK

COc1cc2ncnc(Nc3ccc(F)c(Cl)c3)c2cc1OCCCN1CCOCC1 [gefitinib]
inactive: ZW10 0.135 | ZWILCH 0.125 | ZYG11B 0.042

CS(=O)(=O)N1CCN(Cc2cc3nc(-c4cccc5[nH]ncc45)nc(N4CCOCC4)c3s2)CC1 [pictilisib]
inactive: ZW10 0.005 | ZWILCH -0.026 | ZYG11B 0.104

COc1cc2nc(-c3cc(F)ccc3O)nc(N[C@@H]3CNC[C@H]3C(C)(C)O)c2cc1OC
inactive: ZW10 0.041 | ZWILCH 0.03 | ZYG11B 0.034

Cc1ccc(NC(=O)c2cccc(N(C)C)c2)cc1NC(=O)c1ccc(O)cc1
inactive: ZW10 -0.043 | ZWILCH 0.238 | ZYG11B -0.018

Cn1cncc1[C@@](N)(c1ccc(Cl)cc1)c1ccc2c(c1)c(-c1cccc(Cl)c1)cc(=O)n2C [tipifarnib]
inactive: ZW10 -0.087 | ZWILCH -0.01 | ZYG11B 0.089

CC(C)c1cnn2c(NCc3ccccc3)cc(NCCCCCCN)nc12
inactive: ZW10 -0.213 | ZWILCH -0.107 | ZYG11B 0.058

FC(F)(F)c1ccc(/C=C/c2nc(COc3ccc(CCCCn4ccnn4)cc3)co2)cc1 [mubritinib]
inactive: ZW10 0.028 | ZWILCH 0.037 | ZYG11B 0.01

O=C(CCCCCCNC(=O)c1cnc(N(c2ccccc2)c2ccccc2Cl)nc1)NO [citarinostat]
inactive: ZW10 0.033 | ZWILCH 0.104 | ZYG11B -0.043
